PubChem BioAssay (NCI)
Compounds without any hit were thinned out: in the full panel of roughly 79,000, 15% have a hit. Activity calls are given as the source filed them. No stated cut-off is given here; in the data, active means growth inhibition above about 70%; inactive means the rest.

Assays:
[1] = NCI Yeast Anticancer Drug Screen. Data for the mlh1 strain (AID 171);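 further: 0% = growth of vehicle-treated control cultures of the same strain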; settings: S. cerevisiae mlh1 strain growth inhibition, stronger effect = higher value
Procedure, shortened: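 Yeast screen: mutant strain plus compound, growth scored against vehicle control wells.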

[2] = NCI Yeast Anticancer Drug Screen. Data for the sgs1 strain (AID 173);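 further: 0% = growth of vehicle-only control cultures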; settings: S. cerevisiae sgs1 mutant, stronger effect = higher value
Procedure, shortened: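 Inhibition of yeast growth served as the measure. The mutant strain was treated with each compound, and growth was normalised to cultures receiving vehicle alone.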

[3] = NCI Yeast Anticancer Drug Screen. Data for the mlh1 rad18 strain (AID 175); settings: S. cerevisiae mlh1 rad18 strain growth inhibition, stronger effect = higher value
Procedure, shortened: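 Compound-treated yeast growth, normalised to vehicle controls. Strain bears defined DNA repair mutations.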

[4] = NCI Yeast Anticancer Drug Screen. Data for the rad52 strain (AID 147);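 further: 0% = growth of vehicle-treated control cultures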; settings: S. cerevisiae rad52 mutant growth inhibition, stronger effect = higher value
Procedure, shortened: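 Genetically altered yeast (DNA damage repair defect) treated with compound; inhibition calculated relative to vehicle.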

[5] = NCI Yeast Anticancer Drug Screen. Data for the wt1 strain (AID 149);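 further: 0% = growth of vehicle-treated wt1 cultures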; settings: S. cerevisiae wt1 strain (SPY 50644) growth inhibition, stronger effect = higher value
Procedure, shortened: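 Growth inhibition read against vehicle controls after compound exposure of the wt1 yeast strain.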

[6] = NCI Yeast Anticancer Drug Screen. Data for the rad50EPP+ strain (AID 151);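 further: 0% = growth of vehicle-treated control cultures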; settings: S. cerevisiae rad50 mutant strain, stronger effect = higher value
Procedure, shortened: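 Strain rad50EPP+; compound exposure; % growth inhibition vs vehicle.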

[7] = NCI Yeast Anticancer Drug Screen. Data for the mgt1 strain (AID 153); settings: S. cerevisiae mgt1 mutant growth inhibition, stronger effect = higher value
Procedure, shortened: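 Read-out: yeast growth inhibition vs vehicle control. Strain mgt1, drawn from a panel altered in DNA damage repair or cell cycle control.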

[8] = NCI Yeast Anticancer Drug Screen. Data for the rad50 strain (AID 155);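 further: 0% = growth of vehicle-only cultures of the same strain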; settings: S. cerevisiae rad50 strain growth inhibition, stronger effect = higher value
Procedure, shortened: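 Readout: growth inhibition relative to vehicle-treated cultures. Compound exposure was carried out in a genetically defined yeast strain deficient in DNA damage repair.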

[9] = NCI Yeast Anticancer Drug Screen. Data for the mec2-1 strain (AID 157); settings: S. cerevisiae mec2-1 strain, stronger effect = higher value
Procedure, shortened: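 Cells of the genetically defined mec2-1 yeast strain are incubated with test compound. Inhibition of growth is calculated against vehicle-treated controls.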

[10] = NCI Yeast Anticancer Drug Screen. Data for the rad14 strain (AID 159);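 further: 0% = growth of vehicle-treated control cultures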; settings: S. cerevisiae rad14 strain growth inhibition, stronger effect = higher value
Procedure, shortened: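 Growth inhibition vs vehicle controls; genetically altered yeast strain (DNA damage repair defect) treated with test compounds.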

[11] = NCI Yeast Anticancer Drug Screen. Data for the sgs1 mgt1 strain (AID 161);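 further: 0% = growth of cultures given vehicle only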; settings: S. cerevisiae sgs1 mgt1 strain, stronger effect = higher value
Procedure, shortened: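 Mutant yeast exposed to compound; growth scored against vehicle-only wells.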

[12] = NCI Yeast Anticancer Drug Screen. Data for the cln2 rad14 strain (AID 165);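 further: 0% = growth equal to vehicle treated cultures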; settings: S. cerevisiae cln2 rad14 strain, stronger effect = higher value
Procedure, shortened: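 The screen exposed genetically defined yeast (cln2 rad14) to test compounds and scored growth inhibition relative to vehicle-treated controls.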

[13] = NCI Yeast Anticancer Drug Screen. Data for the bub3 strain (AID 167); settings: S. cerevisiae bub3 mutant strain, stronger effect = higher value
Procedure, shortened: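 Readout: yeast growth inhibition, expressed relative to vehicle-only wells. The test organism is a mutant strain from a panel with lesions in DNA repair or checkpoint genes.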

[14] = NCI Yeast Anticancer Drug Screen. Data for the wt2 strain (AID 169);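 further: 0% = growth of vehicle-treated yeast cultures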; settings: S. cerevisiae wt2 strain growth inhibition, stronger effect = higher value
Procedure, shortened: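 Steps: yeast strain treated with compound; growth recorded; inhibition calculated relative to cultures given vehicle alone.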

[15] = NCI Yeast Anticancer Drug Screen. Data for the rad18 strain (AID 177); settings: S. cerevisiae rad18 mutant growth inhibition, stronger effect = higher value
Procedure, shortened: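 Inhibition values reflect reduced yeast growth compared with vehicle-treated controls, using a strain engineered with a DNA damage repair defect.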

[16] = at 5.0 µM (retest, dose inferred, filed as 0.5)
[17] = at 50.0 µM (retest, dose inferred, filed as 5.0)

Measured: growth inhibition

CCOC(=O)CC1(C(=O)OCC)c2[nH]c3ccccc3c2CCN1Cc1ccccc1 (centres undefined)
inactive: [1]; at 1.2 µM -4% | [1]; at 3.7 µM -3% | [1]; at 11.0 µM -2% | [1]; at 33.0 µM 11% | [1]; at 100.0 µM 45% | [2]; at 1.2 µM -4% | [2]; at 3.7 µM -7% | [2]; at 11.0 µM -5% | [2]; at 33.0 µM 0% | [2]; at 100.0 µM 40% | [3]; [16] 31% | [3]; [17] 31% | [3]; at 50.0 µM 65.2%

CCOC(=O)c1[nH]n(-c2ccccc2)c(=O)c1C=NC(=S)C(N)=S
active: [4]; at 33.0 µM 71% | [4]; at 100.0 µM 97% | [5]; at 100.0 µM 98% | [7]; at 100.0 µM 97% | [8]; at 33.0 µM 90% | [8]; at 50.0 µM 87.5% | [8]; at 100.0 µM 97% | [9]; at 33.0 µM 96% | [9]; [17] 88% | [9]; at 50.0 µM 90.7% | [9]; at 100.0 µM 97% | [10]; at 33.0 µM 95% | [10]; at 100.0 µM 97% | [11]; at 50.0 µM 91% | [12]; at 50.0 µM 90.4% | [13]; [17] 92% | [13]; at 100.0 µM 97% | [14]; at 100.0 µM 98% | [1]; at 33.0 µM 96% | [1]; at 100.0 µM 97% | [2]; at 33.0 µM 96% | [2]; at 100.0 µM 97% | [3]; [17] 92% | [3]; at 50.0 µM 86.3%
inactive: [4]; at 1.2 µM 24% | [4]; at 3.7 µM 21% | [4]; at 11.0 µM 30% | [5]; at 1.2 µM 19% | [5]; at 3.7 µM 8% | [5]; at 11.0 µM 25% | [5]; at 33.0 µM 29% | [6]; at 1.2 µM -3% | [6]; at 3.7 µM -23% | [6]; at 11.0 µM 5% | [6]; at 33.0 µM 30% | [6]; at 100.0 µM 69% | [7]; at 1.2 µM -6% | [7]; at 3.7 µM -10% | [7]; at 11.0 µM -16% | [7]; at 33.0 µM 34% | [8]; at 1.2 µM 8% | [8]; at 3.7 µM 29% | [8]; [16] -36% | [8]; at 11.0 µM 31% | [8]; [17] 19% | [9]; at 1.2 µM 5% | [9]; at 3.7 µM 5% | [9]; [16] -22% | [9]; at 11.0 µM -12% | [10]; at 1.2 µM -15% | [10]; at 3.7 µM -15% | [10]; at 11.0 µM -11% | [11]; [16] -4% | [11]; [17] 13% | [12]; [16] -4% | [12]; [17] 12% | [13]; at 1.2 µM -8% | [13]; at 3.7 µM -4% | [13]; [16] -27% | [13]; at 11.0 µM -8% | [13]; at 33.0 µM 8% | [13]; at 50.0 µM 60.2% | [14]; at 1.2 µM -2% | [14]; at 3.7 µM 0% | [14]; at 11.0 µM 7% | [14]; at 33.0 µM 46% | [1]; at 1.2 µM 22% | [1]; at 3.7 µM 16% | [1]; at 11.0 µM 43% | [2]; at 1.2 µM 21% | [2]; at 3.7 µM 27% | [2]; at 11.0 µM 41% | [3]; [16] -3%

O=C1NC(SSC2=NNC3(C(=O)N2)c2ccccc2-c2ccccc23)=NNC12c1ccccc1-c1ccccc12
inactive: [4]; at 1.2 µM 2% | [4]; at 3.7 µM -1% | [4]; at 11.0 µM 1% | [4]; at 33.0 µM 8% | [4]; at 100.0 µM 33% | [5]; at 1.2 µM 0% | [5]; at 3.7 µM 0% | [5]; at 11.0 µM 0% | [5]; at 33.0 µM 1% | [5]; at 100.0 µM 5% | [6]; at 1.2 µM 8% | [6]; at 3.7 µM 9% | [6]; at 11.0 µM 20% | [6]; at 33.0 µM 43% | [6]; at 100.0 µM 63% | [7]; at 1.2 µM 1% | [7]; at 3.7 µM 0% | [7]; at 11.0 µM 0% | [7]; at 33.0 µM -10% | [7]; at 100.0 µM 7% | [8]; at 1.2 µM -1% | [8]; at 3.7 µM 7% | [8]; [16] -4% | [8]; at 11.0 µM -13% | [8]; at 33.0 µM 18% | [8]; [17] 53% | [8]; at 100.0 µM 37% | [9]; at 1.2 µM 1% | [9]; at 3.7 µM 2% | [9]; [16] -11% | [9]; at 11.0 µM 3% | [9]; at 33.0 µM 7% | [9]; [17] 10% | [9]; at 100.0 µM 13% | [10]; at 1.2 µM -1% | [10]; at 3.7 µM -4% | [10]; at 11.0 µM -1% | [10]; at 33.0 µM 2% | [10]; at 100.0 µM 8% | [11]; [16] -7% | [11]; [17] -23% | [12]; [16] 0% | [12]; [17] -14% | [12]; at 50.0 µM 51.8% | [13]; at 1.2 µM 4% | [13]; at 3.7 µM 6% | [13]; [16] 10% | [13]; at 11.0 µM 7% | [13]; at 33.0 µM 12% | [13]; [17] 25% | [13]; at 100.0 µM 12% | [14]; at 1.2 µM -1% | [14]; at 3.7 µM -3% | [14]; at 11.0 µM -3% | [14]; at 33.0 µM 0% | [14]; at 100.0 µM 5% | [1]; at 1.2 µM 3% | [1]; at 3.7 µM 1% | [1]; at 11.0 µM 2% | [1]; at 33.0 µM 8% | [1]; at 100.0 µM 17% | [2]; at 1.2 µM -4% | [2]; at 3.7 µM -1% | [2]; at 11.0 µM -6% | [2]; at 33.0 µM 1% | [2]; at 100.0 µM 11% | [3]; [16] -11% | [3]; [17] -7% | [15]; at 1.2 µM 0% | [15]; at 3.7 µM 3% | [15]; at 11.0 µM 5% | [15]; at 33.0 µM 5% | [15]; at 100.0 µM 9%
active: [8]; at 50.0 µM 96.2% | [9]; at 50.0 µM 80% | [11]; at 50.0 µM 80.5% | [13]; at 50.0 µM 86.5% | [3]; at 50.0 µM 96.2%
